A short description of experiment [1]: A549 cell viability effects, profiling panel, calcein-AM fluorescence, 48 h, basal (AID 1162). Also: test concentration not given here. Particulars: higher = more signal.
A short description of experiment [2]: adipocyte viability effects, profiling panel, cell-based, 3T3-L1 adipocytes, calcein-AM fluorescence, 48 h, basal (AID 1163). Also: test concentration not given here. Particulars: 3T3-L1 adipocytes viability, higher = more signal.
Experiment [3] in a line: HepG2 cell viability effects, profiling panel, calcein-AM fluorescence, 48 h, basal (AID 1164). Also: test concentration not given here. As to conditions: higher = more signal.
Experiment [4] is described as follows: MM1S cell viability effects, profiling panel, calcein-AM fluorescence, 48 h, basal (AID 1165).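 Also: viability of MM1S multiple myeloma cells under basal unstimulated conditions; test concentration not given here.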 Particulars: higher = more signal.
The nature of experiment [5]: basal RPMI8226 viability, no added stimulus, profiling panel, cell-based, calcein-AM fluorescence, 48 h, PK04 Diversity Set (AID 1166).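 Also: cells grown under basal conditions without added stimulus; test concentration not given here.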 Particulars: higher = more signal; RPMI8226 myeloma viability, calcein-AM fluorescence, 48 h unless noted.
Experiment [6] in a line: basal HepG2 mitochondrial membrane potential changes, profiling panel, cell-based, JC-1 fluorescence, 24 h, 100 nL compound (AID 1167). Also: test concentration not given here. As to conditions: higher = more signal.
Experiment [7] in a line: basal 3T3-L1 adipocyte mitochondrial potential changes, profiling panel, cell-based, JC-1 fluorescence, 3T3-L1 adipocytes, 24 h, 100 nL compound (AID 1168). Also: test concentration not given here. As to conditions: JC-1 mitochondrial fluorescence; higher = more signal, called active from +8 up or from −8 down unless noted.
Experiment [8] can be described thus: basal RPMI8226 mitochondrial membrane potential changes, profiling panel, cell-based, JC-1 fluorescence, 24 h, 100 nL compound (AID 1169). Also: test concentration not given here. As to conditions: higher = more signal; RPMI8226 myeloma, JC-1 mitochondrial potential fluorescence, 24 h unless noted.
Experiment [9] can be described thus: basal MM1S mitochondrial membrane potential changes, profiling panel, cell-based, JC-1 fluorescence, 24 h, 100 nL compound (AID 1170). Also: test concentration not given here. Particulars: higher = more signal.
Experiment [10] in a line: A549 lung cancer cell viability effects, profiling panel, resazurin fluorescence, 24 h, PK04 Diversity Set (AID 1171). Also: test concentration not given here. As to conditions: higher = more signal, called active from +8 up or from −8 down unless noted.
Experiment [11] in a line: HepG2 liver cancer cell viability effects, profiling panel, resazurin fluorescence, 24 h, PK04 Diversity Set (AID 1172). Also: test concentration not given here. Particulars: higher = more signal. A general note: Alamar Blue is a resazurin reagent that responds to reducing activity.
The nature of experiment [12]: basal S. cerevisiae growth modulation, no modifier, primary screen, OD600, strain BY4716, 24 h, basal condition (AID 1173). As to conditions: OD600, 24 h; higher = more signal, called active from +8 up or from −8 down unless noted.
Experiment [13] in a line: MM1S myeloma cell viability, profiling panel, resazurin fluorescence, basal, 24 h, PK04 Diversity Set (AID 1174). Also: test concentration not given here. Particulars: higher = more signal, called active from +8 up or from −8 down unless noted.
The target in experiment [14] is Dihydroorotate dehydrogenase (quinone), mitochondrial (Plasmodium falciparum (isolate 3D7)) (UniProt Q08210). As to the kind of experiment: PfDHODH enzyme inhibitors, primary screen, biochemical, C-terminal His tag, absorbance 600 nm (AID 1175).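 Also: recombinant parasite enzyme with a five histidine tag at its C terminus; test concentration not given here.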 Particulars: DCIP absorbance 600 nm; higher = more signal, called active from +8 up or from −8 down unless noted.
Experiment [15] in a line: P. aeruginosa biofilm formation inhibitors, primary screen, strain PAO1, LB-PBS medium, absorbance 600 nm (AID 1176). Also: test concentration not given here. As to conditions: P. aeruginosa PAO1 growth/biofilm, A600, 12 h; higher = more signal.
Experiment [16] can be described thus: S. cerevisiae RM11-1a growth modifiers, primary screen, strain RM11-1a, OD600, basal, 24 h (AID 1177).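 Also: cultures grown under basal conditions with no added stressor; test concentration not given here.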 As to conditions: OD600, 24 h; higher = more signal, called active from +8 up or from −8 down unless noted.
A short description of experiment [17]: E. coli acrAB mutant growth effects, primary screen, E. coli filamentation inducers, strain DRC39, OD650, 24 h (AID 1178).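 Also: growth measured as culture turbidity by optical density at 650 nm; test concentration not given here.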 As to conditions: higher = more signal, called active from +8 up or from −8 down unless noted.
Experiment [18] is described as follows: E. coli acrAB mutant growth effects, primary screen, E. coli filamentation inducers, strain DRC39, OD650, 48 h (AID 1179).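 Also: screen aims at cell division blockers that make cells filament.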 As to conditions: E. coli DRC39 delta-acrAB growth, higher = more signal, called active from +8 up or from −8 down unless noted.
The nature of experiment [19]: RPMI8226 myeloma cell viability, profiling panel, resazurin fluorescence, basal, 24 h, PK04 Diversity Set (AID 1180).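 Also: RPMI8826 multiple myeloma cell line at 5000 cells per well; test concentration not given here.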 Particulars: higher = more signal; RPMI8226 viability, resazurin fluorescence, 24 h unless noted.
Experiment [20] deals with E3 ubiquitin-protein ligase XIAP (Homo sapiens) (UniProt P98170). Briefly: XIAP binders, primary screen, biophysical, small-molecule microarray, fluorescence 635 nm (AID 1181).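 Also: score merges 667 nm emission and signal to noise over triplicate slides.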 Particulars: small-molecule microarray binding, higher = more signal.

Structures are written as SMILES. Calls of active or inactive are those of the source. Unless noted, no rule for the calls is given here.

Chain of E3 ubiquitin-protein ligase XIAP (Homo sapiens) (P98170 whole entry, looked up): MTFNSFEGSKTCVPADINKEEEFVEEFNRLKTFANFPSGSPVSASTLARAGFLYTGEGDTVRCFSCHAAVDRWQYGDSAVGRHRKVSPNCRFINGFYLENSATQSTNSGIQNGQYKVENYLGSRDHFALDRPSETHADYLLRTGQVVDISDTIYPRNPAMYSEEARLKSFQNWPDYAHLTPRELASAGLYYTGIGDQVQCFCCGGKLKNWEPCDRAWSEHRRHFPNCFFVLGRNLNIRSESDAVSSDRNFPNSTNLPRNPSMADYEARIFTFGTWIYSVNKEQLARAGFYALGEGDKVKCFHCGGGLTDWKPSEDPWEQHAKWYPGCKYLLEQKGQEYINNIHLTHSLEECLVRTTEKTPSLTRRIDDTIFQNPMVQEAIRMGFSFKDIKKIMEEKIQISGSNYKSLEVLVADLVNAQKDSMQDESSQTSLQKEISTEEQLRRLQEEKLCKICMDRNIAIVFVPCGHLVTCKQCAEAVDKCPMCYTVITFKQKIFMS
Chain of Dihydroorotate dehydrogenase (quinone), mitochondrial (Plasmodium falciparum (isolate 3D7)) (Q08210 whole entry, looked up): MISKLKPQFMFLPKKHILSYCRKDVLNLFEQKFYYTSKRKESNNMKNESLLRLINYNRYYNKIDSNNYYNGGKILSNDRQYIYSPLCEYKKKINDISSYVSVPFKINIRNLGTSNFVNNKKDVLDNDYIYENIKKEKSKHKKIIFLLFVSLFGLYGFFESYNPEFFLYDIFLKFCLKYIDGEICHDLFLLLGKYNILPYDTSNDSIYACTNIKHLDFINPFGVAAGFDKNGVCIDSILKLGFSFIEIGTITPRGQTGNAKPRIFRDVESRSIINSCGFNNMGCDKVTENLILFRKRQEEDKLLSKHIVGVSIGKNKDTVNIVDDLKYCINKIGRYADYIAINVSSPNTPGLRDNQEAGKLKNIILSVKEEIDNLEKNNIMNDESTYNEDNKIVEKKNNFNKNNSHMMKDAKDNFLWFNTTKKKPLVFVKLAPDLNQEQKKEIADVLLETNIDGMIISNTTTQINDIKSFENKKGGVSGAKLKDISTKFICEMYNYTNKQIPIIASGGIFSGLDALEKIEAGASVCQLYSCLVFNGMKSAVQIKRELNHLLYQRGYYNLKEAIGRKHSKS

`COC(=O)[C@H]1[C@@H](O)[C@@]2(O)c3c(OC)cc(OC)cc3O[C@@]2(c2ccc(OC)cc2)[C@@H]1c1ccccc1`: the z-score was -2.35 in experiment [1]; -1.63 in [2]; -2.23 in experiment [3]; -3.46 in experiment [4]; -3.35 in experiment [5]; -2.69 in experiment [6]. Further, the z-score is -0.0573 (inactive) in experiment [7]; -0.727 in experiment [8]; -1.19 in experiment [9]; -4.41 (inactive) in experiment [10]; -2.12 in [11]; -0.795 (inactive) in [12]. In addition, the z-score is -3.65 (inactive) in experiment [13]; 0.511 (inactive) in experiment [15]; 0.452 (inactive) in [16]; 0.945 (inactive) in experiment [17]; 0.669 (inactive) in [18]; -4.1 in experiment [19]. Further, the composite z-score in experiment [14] was -0.447 (inactive); in experiment [20], -0.245.
For the compound `CCc1cc2c(nc1CC)CCN(CCC(C)=NOC)C2`, the z-score in [1] is 0.151; in experiment [2] it was 0.504; in experiment [3] it was 0.0911; in experiment [4] it was 0.69; in experiment [5], -2.14; in experiment [6] it was 2.55. For the same compound, the z-score was -1.37 (inactive) in experiment [7]; 1.07 in experiment [8]; 0.196 in [9]; -0.521 (inactive) in [10]; -0.64 in [11]; -0.37 (inactive) in experiment [12]. For the same compound, the z-score in [13] was 0.0324 (inactive); in experiment [15], 0.0738 (inactive); in [16], 0.246 (inactive); in experiment [17], -0.983 (inactive); in [18] it was -2.63 (inactive); in experiment [19], 0.0393. Besides, the composite z-score in [14] is 0.273 (inactive); in experiment [20] it was -0.0773.
For the compound `CCCC[C@@H]1C[C@H]1[C@@H](NP(=O)(c1ccccc1)c1ccccc1)c1ccc(Cl)cc1`, the z-score is -0.656 in experiment [1]; -1.31 in experiment [2]; -0.868 in experiment [3]; -2.05 in experiment [4]; -4.62 in experiment [5]; -1.35 in [6]. Moreover, the z-score in experiment [7] was -0.729 (inactive); in experiment [8], -0.861; in [9] it was -1.11; in [10], 2.22 (inactive); in experiment [11] it was 1.46; in experiment [12], -1.14 (inactive). For the same compound, the z-score in experiment [13] is 0.105 (inactive); in experiment [15], 0.122 (inactive); in experiment [16], -0.357 (inactive); in experiment [17], -0.429 (inactive); in experiment [18], -0.363 (inactive); in experiment [19], -0.0326. Moreover, the composite z-score in [14] was -0.717 (inactive); in experiment [20], 0.0077.
For `CCCc1cc2c(n1Cc1ccc(C)cc1)C(C)C1CN(C(=O)c3ccccc3)C(C)(C(=O)OC)C21` (stereo not given), the z-score is 0.345 in experiment [1]; -0.441 in [2]; 1.11 in experiment [3]; -2.84 in experiment [4]; -4.73 in [5]; 2.34 in [6]. For the same compound, the z-score in [7] is -0.268 (inactive); in experiment [8] it was 0.00271; in experiment [9], -1.59; in experiment [10], -1.58 (inactive); in experiment [11] it was -0.492; in experiment [12], -0.283 (inactive). Besides, the z-score in [13] is -1.04 (inactive); in experiment [15], 0.355 (inactive); in [16], -0.654 (inactive); in [17] it was 0.103 (inactive); in experiment [18], 0.357 (inactive); in [19] it was -1.11. For the same compound, the figures for the composite z-score in [14] and in experiment [20] were -1.07 (inactive) and 0.174, respectively.
Consider `COc1cc2c(cc1O)C=[N+](C)CC2`, for which the z-score in experiment [1] is 1.82; in [2], 0.775; in experiment [3], 0.496; in experiment [4] it was -0.0896; in experiment [5], 0.245; in experiment [6] it was 0.424. Moreover, the z-score was 0.964 (inactive) in [7]; -0.0385 in experiment [8]; -0.635 in experiment [9]; -1.52 (inactive) in [10]; -0.365 in [11]; 0.248 (inactive) in experiment [12]. The z-score in experiment [13] was -0.765 (inactive); in [15], 0.158 (inactive); in experiment [16], -0.756 (inactive); in [17] it was 0.313 (inactive); in experiment [18] it was 1.42 (inactive); in experiment [19] it was -0.383. In addition, the results for the composite z-score in experiment [14] and in experiment [20] were -1.7 (inactive) and 0.0613, respectively.
`COC(=O)[C@H]1[C@H](c2ccccc2)C(=O)[C@]2(O)c3ccccc3O[C@@]12c1ccccc1`: the z-score in experiment [1] was 0.594; in experiment [2], 0.833; in experiment [3], -0.0328; in experiment [4], 0.391; in [5] it was 0.001; in experiment [6], 0.338. The z-score is -0.113 (inactive) in [7]; 0.289 in experiment [8]; -0.0594 in experiment [9]; -1.73 (inactive) in [10]; -0.514 in experiment [11]; -2.2 (inactive) in [12]. Besides, the z-score in [13] was -0.417 (inactive); in experiment [15], 0.711 (inactive); in [16], -1.43 (inactive); in experiment [17], 0.401 (inactive); in experiment [18] it was -1.04 (inactive); in [19] it was -0.865. Further, the composite z-score is -1.36 (inactive) in experiment [14] and 0.17 in [20].
Take `C=C(CC1(CNP(=O)(c2ccccc2)c2ccccc2)CC1)c1ccccc1`: the z-score was -1.21 in [1]; -0.457 in [2]; -1.36 in experiment [3]; -0.159 in [4]; -0.614 in experiment [5]; -1.41 in experiment [6]. Further, the z-score was -0.531 (inactive) in experiment [7]; 0.29 in experiment [8]; -0.987 in experiment [9]; 0.344 (inactive) in experiment [10]; -0.101 in experiment [11]; 0.736 (inactive) in [12]. For the same compound, the z-score in [13] is -0.342 (inactive); in [15], 0.0944 (inactive); in experiment [16], 0.389 (inactive); in [17] it was -0.174 (inactive); in experiment [18], 0.249 (inactive); in [19], -0.34. The composite z-score in experiment [14] is 0.271 (inactive); in [20] it was -0.177.
As to `C[C@H]1O[C@H]2C3=C(C(=O)[C@@H]4O[C@@H]4[C@@H]3O)[C@@H]1[C@@H]1[C@@H](C)OC=C3[C@@H](O)[C@H]4O[C@H]4C(=O)[C@]312`, the z-score was 0.767 in experiment [1]; 0.439 in experiment [2]; 0.0608 in [3]; -1.54 in [4]; -0.168 in experiment [5]; -0.407 in experiment [6]. Also, the z-score was 0.407 (inactive) in [7]; 0.692 in [8]; -0.996 in experiment [9]; -0.831 (inactive) in experiment [10]; -0.85 in [11]; -0.92 (inactive) in [12]. The z-score in experiment [13] was -1.92 (inactive); in experiment [15], 0.629 (inactive); in experiment [16], -0.839 (inactive); in experiment [17] it was 0.215 (inactive); in [18], -0.115 (inactive); in experiment [19], -0.416. For the same compound, the composite z-score in [14] was -1.59 (inactive); in experiment [20], -0.136.

Source of the values: PubChem BioAssay.
